Results as given in PubChem BioAssay (NCI).
This is part of a sample that, as a whole, favours compounds with a hit. Of some 83,000 tested, about 20% had one in any assay.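 The test compound was applied at a single concentration to cells in 96-well plates for 48 hours, and percent growth was recorded.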 Values without a mark were called inactive. Activity calls are given as the source filed them. The calls were made as follows: active = growth percent below 10; inactive = the rest.

The compounds below were run on NCI-H23 lung (assay: NCI-60 one-dose screen, 48 h (100 = growth as untreated, 0 = no growth, -100 = all killed)). Details: 10 µM unless noted.

Row | Structure (SMILES) | growth
1 | O=C1CCCCN1c1ccc(C2=NCCCN2)cc1 | 99.2%
2 | O=C(Oc1ccc2c(c1)sc1nc(-c3ccccc3)[nH]c(=O)c12)C(F)(F)F | 52.8%
3 | CCNC(=O)N1CCc2c(Br)c3c(c(OC)c2C1Cc1ccc(OC)cc1)OCO3 (centres undefined) | 60.8%
4 | Cc1ccccc1N1CCN(C(=S)c2ccccc2)CC1 | 81.3%
5 | CS(=O)(=O)Nc1cc(-c2ccc3ncnc(Nc4ccc(F)c(Cl)c4)c3c2)ccc1Cl | 48.9%
6 | Fc1cc2[nH]ncc2c2c3c(c(-c4cn[nH]c4C(F)(F)F)nc12)CCCC3 | -12.2% (active)
7 | COc1ccc(CNc2ccc3nc(NC(=O)CN4CCCCCC4)sc3c2)cc1 | 71.1%
8 | COc1c2c(cc3c1C(=O)N[C@@H]1[C@@H](O)[C@@H](O)[C@H](O)C[C@@H]31)OCCO2 | 104%
9 | CCN1C(=O)N(c2ccccc2)C2NC(=S)N(/N=C/C=C/c3ccccc3OC)C21 (centres undefined) | 39.6%
10 | CSc1nc2ccc(C)cc2cc1/C=C1/C=C(c2ccccc2)NC1=O | 75.2%
11 | CC1=Nc2cnc(Nc3ccc(N4CCCCC4)cc3)nc2Nc2ccccc21 | 67.1%
12 | Nc1c(C(=O)Nc2cccc3ncccc23)sc2nc3c(cc12)CN(Cc1ccccc1)CC3 | 67.7%
13 | COCCn1cc(-c2nc(-c3cn(CCOC)c4ncccc34)cs2)c2cc(F)ccc21 | 53.5%
14 | COC(=O)[C@]1(C)CCC[C@]2(C)[C@H]3C[C@@H]4[C@H]5[C@@H]6CC/C(=N\OCC/C(N)=N/O)[C@H]5[C@@]3(CC[C@H]21)CC4(C(C)C)O6 | 73.4%
